# Reference: PubChem BioAssay
# “And” between values parts separate entries of the source, which are not always exact repeats. Equal values may be shown once. Records with an inconclusive call do not appear. Some compounds were tested as several samples or in several runs, with calls that do not always agree. The source made the active and inactive calls. Rule as the data show it, unless noted: active = inhibition above about 80%; inactive = the rest.
# Experiments:
# [1] = viability loss in pontine glioma line – cell-based, SU-DIPG-XXV, MIPE5.0, CellTiter-Glo, qHTS, dose response (AID 1347065; cut-off not given, nearly all actives have AC50 up to about 26 µM;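 also: cells exposed to compound for 48 hours before ATP readout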); conditions: CellTiter-Glo ATP luminescence
# [2] = sensitizers of A549 cells to miR-34 induction, primary screen, imaging, A549 dox-inducible miR-34, nuclei and caspase counts (AID 1347080;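 active = compounds whose cell count with miR-34 switched on is under 0.7 times the count with it off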); conditions: A549 miR-34 inducible, Hoechst nuclei count, 48 h
# [3] = survival rescue of mitochondrial mutant cells in low glucose, primary screen, MELAS cybrids, Rieske KO mouse fibroblasts, CellTiter-Glo (AID 1508586;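 active = mean z-score across replicates of 1.96 or higher in either the MELAS or the Rieske mutant cell line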;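 also: z relative to plate mean and SD of compound and empty wells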)
# [4] = LFS_MB_P medulloblastoma growth inhibition, cell-based, chromothripsis tumors, cisplatin or BGB combos (AID 1671449); conditions: LFS_MB_P medulloblastoma cells;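 also: cells exposed for 96 hours; 0% = vehicle DMSO and 100% = killing by high DMSO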
# [5] = HDN33 neuroblastoma growth inhibition, cell-based, chromothripsis tumors, cisplatin or BGB combos (AID 1671450); conditions: HDN33 neuroblastoma cells, stronger effect = higher value;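 also: cells exposed to compound for four days; 0% = vehicle DMSO and 100% = cell killing by high DMSO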
# [6] = ICB984 medulloblastoma cell growth inhibition, synergistic combos for chromothripsis tumors, cisplatin or BGB combos (AID 1671451; call rule not given here;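 also: cells exposed for 96 hours before readout; 0% = vehicle DMSO and 100% = killing by high DMSO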); conditions: ICB984 medulloblastoma cells, drug combinations, stronger effect = higher value
# [7] = LFS_MB_1R medulloblastoma cell growth inhibition, synergistic combos for chromothripsis tumors, cisplatin or BGB combos (AID 1671452); conditions: LFS_MB_1R medulloblastoma cells, stronger effect = higher value;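 also: cells exposed for 96 hours before readout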
# [8] = HTB85 osteosarcoma cell growth inhibition, synergistic combos for chromothripsis tumors, BGB or cisplatin IC20 combos (AID 1671453); conditions: HTB85 osteosarcoma cells, drug combinations, stronger effect = higher value;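 also: cells exposed for 96 hours before readout; 0% = vehicle DMSO and 100% = high DMSO killing control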
# [9] = CRL2098 osteosarcoma cell growth inhibition, synergistic combos for chromothripsis tumors, BGB or cisplatin IC20 combos (AID 1671454); conditions: CRL2098 osteosarcoma cells, drug combinations, stronger effect = higher value;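 also: cells exposed for 96 h before readout; 0% = vehicle DMSO and 100% = killing by high DMSO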
# [10] = HD-MB03 medulloblastoma cell growth inhibition, synergistic combos for chromothripsis tumors, BGB or cisplatin IC20 combos (AID 1671455; in the data active = inhibition above about 83%;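 also: 0% = vehicle DMSO and 100% = high DMSO as cytotoxic control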); conditions: HD-MB03 medulloblastoma cells, stronger effect = higher value
# [11] = UWB1.289 ovarian carcinoma cell growth inhibition, synergistic combos for chromothripsis tumors, BGB or cisplatin combos (AID 1671456); conditions: UWB1.289 ovarian carcinoma cells, stronger effect = higher value;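 also: cells exposed to compound for four days; 0% = vehicle DMSO and 100% = killing by high DMSO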
# [12] = LFS_MB_2R medulloblastoma cell growth inhibition, synergistic combos for chromothripsis tumors, cisplatin combos (AID 1671457); conditions: LFS_MB_2R medulloblastoma cells, stronger effect = higher value;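 also: cells exposed to compound for four days before readout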
# [13] = MDA-MB-436 breast carcinoma cell growth inhibition, synergistic combos for chromothripsis tumors, BGB or cisplatin combos (AID 1671458; call rule not given here;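 also: cells exposed for 96 hours; 0% = vehicle DMSO and 100% = killing by high DMSO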); conditions: MDA-MB-436 breast carcinoma growth inhibition, drug combinations, stronger effect = higher value
# [14] = UWB1.289_BRCA1 ovarian cancer growth, cell-based, BGB or cisplatin combinations (AID 1671459); conditions: UWB1.289 BRCA1 ovarian carcinoma, drug combinations, stronger effect = higher value
# [15] = human astrocyte viability loss, single and combined drugs, cytotoxicity control for chromothriptic childhood tumor combination screen, cell-based, BGB or cisplatin IC20 combos (AID 1671460); conditions: Human astrocytes, drug combinations, stronger effect = higher value;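 also: cells exposed to compounds for 96 hours before viability readout; 0% = vehicle and 100% = killing control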
# [16] = growth inhibition of BT084 medulloblastoma cells, cell-based, ICGC_MB145, cisplatin and BGB IC40 combos (AID 1671461); conditions: drug combinations, stronger effect = higher value;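 also: cells exposed to drugs for 96 hours; 0% = vehicle DMSO and 100% = high DMSO full killing control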
# [17] = growth inhibition of RCMB18 medulloblastoma cells, cell-based, cisplatin and BGB IC40 combos (AID 1671462); conditions: stronger effect = higher value;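 also: cells exposed to compound for four days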
# [18] = growth inhibition of CRL1545 osteosarcoma cells, cell-based, cisplatin and BGB IC20 combos (AID 1671464); conditions: stronger effect = higher value;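 also: cells exposed to compound for 96 hours before readout; 0% = vehicle DMSO and 100% = high DMSO killing control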
# [19] = measured here: combination with BGB IC40, at 0.05 µM
# [20] = measured here: with BGB IC20 combination, at 0.5 µM
# [21] = measured here: with cisplatin IC20 combination, at 0.5 µM
# [22] = measured here: combination with cisplatin, at 0.5 µM
# [23] = measured here: combination with cisplatin, at 5 µM
smiles,measurement,setting,value
CNCc1ccc(-c2cc(-c3nc(-c4ccc(S(=O)(=O)C(C)C)cc4)cnc3N)on2)cc1,AC50,[1],6.61 µM (active)
same,fold change,"[2]; stronger effect = lower value, cell number ratio, induced over uninduced",1.09 (inactive)
same,fold change,[2]; measured here: relative caspase fold change +Dox/-Dox,0.389
same,cell count,"[2]; measured here: total cells with miR-34 induction, stronger effect = lower value",2400
same,cell count,[2]; measured here: total cells without miR-34 induction,2210
same,z-score,"[3]; MELAS cybrid survival, CellTiter-Glo 48 h, stronger effect = higher value",2.18 (active)
same,z-score,"[3]; Rieske KO mouse fibroblast survival, CellTiter-Glo 72 h",-0.548
same,inhibition,"[4]; at 0.5 µM, stronger effect = higher value",-32.1% (inactive) and 15.3% (inactive)
same,inhibition,"[4]; measured here: combination with BGB IC20, at 0.005 µM",12.2% and -16.2%
same,inhibition,"[4]; measured here: combination with BGB IC40, at 0.005 µM",9.32% and -55%
same,inhibition,[4]; [19],-2.44% and -42.7%
same,inhibition,"[4]; measured here: combination with cisplatin, at 0.5 µM, stronger effect = higher value",-68.5% and 16.4%
same,inhibition,"[4]; measured here: combination with cisplatin, at 5 µM, stronger effect = higher value",96.1% and -3.93%
same,inhibition,"[5]; BGB combo, at 5 µM",99.9% and 91.5%
same,inhibition,[5]; at 0.5 µM,81% (active) and 55% (inactive)
same,inhibition,"[5]; cisplatin combo, at 5 µM",99.7% and 98.8%
same,inhibition,[5]; [20],74.7% and 52.8%
same,inhibition,[5]; [21],84.9% and 61.2%
same,inhibition,"[5]; single agent, at 5 µM",99.6% and 97.3%
same,inhibition,"[6]; BGB IC20 combo, at 0.005 µM",10% and -1.43%
same,inhibition,"[6]; BGB IC40 combo, at 0.005 µM",46.6% and 13%
same,inhibition,"[6]; BGB IC40 combo, at 0.05 µM",102%
same,inhibition,[6]; at 0.5 µM,-9.05% (inactive) and -13.1% (inactive)
same,inhibition,"[6]; cisplatin combo, at 0.05 µM",102% and 103%
same,inhibition,"[6]; cisplatin combo, at 0.5 µM",-4.28% and -29.4%
same,inhibition,"[6]; cisplatin combo, at 5 µM",0.208% and -7.66%
same,inhibition,"[6]; measured here: 5 uM single agent, at 5 µM",4.2% and -17.2%
same,inhibition,[7]; at 0.5 µM,-10.6% (inactive) and -30.6% (inactive)
same,inhibition,[7]; [19],-16.3% and -24.4%
same,inhibition,[7]; [22],-6.99% and -51.5%
same,inhibition,[7]; [23],103% and 92%
same,inhibition,[8]; at 0.5 µM,67.2% (inactive) and 53.2% (inactive)
same,inhibition,"[8]; measured here: with BGB IC20, at 0.5 µM",67.9% and 66.3%
same,inhibition,"[8]; measured here: with BGB IC20, at 5 µM",99.8% and 98.3%
same,inhibition,"[8]; measured here: with cisplatin IC20, at 0.5 µM",78.5% and 60.7%
same,inhibition,"[8]; measured here: with cisplatin IC20, at 5 µM",99.8% and 88.8%
same,inhibition,"[8]; single agent, at 5 µM",99.8% and 79%
same,inhibition,[9]; at 0.5 µM,45.2% (inactive) and 30% (inactive)
same,inhibition,"[9]; measured here: combination with BGB at IC20, at 0.5 µM",27% and 27.5%
same,inhibition,"[9]; measured here: combination with cisplatin at IC20, at 0.5 µM",60.9% and 31.3%
same,inhibition,[10]; at 0.5 µM,87.3% (active) and 58.6% (inactive)
same,inhibition,"[10]; measured here: combo with BGB at IC20, at 0.5 µM",82.9% and 61.6%
same,inhibition,"[10]; measured here: combo with cisplatin at IC20, at 0.5 µM",96.2% and 87.4%
same,inhibition,[11]; at 0.5 µM,83% (active) and 72.2% (inactive)
same,inhibition,"[11]; measured here: inhibition with BGB combination, at 0.05 µM",7.96% and -9.18%
same,inhibition,"[11]; measured here: inhibition with cisplatin combination, at 0.05 µM",41.3% and 1.85%
same,inhibition,[12]; at 0.5 µM,13.8% (inactive) and -20% (inactive)
same,inhibition,[12]; [22],29.2% and -5.7%
same,inhibition,[12]; [23],104% and 53.6%
same,inhibition,[13]; at 0.5 µM,55.5% (inactive) and 36% (inactive)
same,inhibition,"[13]; measured here: BGB combination, at 0.5 µM",34.5% and 11.4%
same,inhibition,"[13]; measured here: BGB combination, at 5 µM",82.1% and 63.6%
same,inhibition,"[13]; measured here: cisplatin combination, at 0.5 µM",76.4% and 54%
same,inhibition,"[13]; measured here: cisplatin combination, at 5 µM",109% and 82.4%
same,inhibition,"[14]; BGB combination, concentration series, at 5 µM",101% and 97.7%
same,inhibition,[14]; at 0.5 µM,90.3% (active) and 82.2% (active)
same,inhibition,"[14]; cisplatin combination, concentration series, at 5 µM",84.8% and 106%
same,inhibition,[15]; at 0.5 µM,-32% (inactive) and -35.2% (inactive)
same,inhibition,"[15]; measured here: combo with BGB IC20, at 0.5 µM",-34.1% and -25.6%
same,inhibition,"[15]; measured here: combo with cisplatin IC20, at 0.5 µM",-44.2% and -41.4%
same,inhibition,[16]; at 0.5 µM,29.8% (inactive) and 12.8% (inactive)
same,inhibition,"[16]; cisplatin combination, at 0.5 µM",27.7% and 16.2%
same,inhibition,"[16]; cisplatin combination, at 5 µM",109% and 105%
same,inhibition,"[16]; measured here: BGB IC40 combination 0.05 uM, at 0.05 µM",-22.6% and -25.3%
same,inhibition,"[16]; single agent, at 5 µM",107% and 108%
same,inhibition,[17]; at 0.5 µM,31.8% (inactive) and 0.94% (inactive)
same,inhibition,"[17]; cisplatin combo, at 5 µM",104% and 103%
same,inhibition,"[17]; measured here: BGB IC40 combination, at 0.05 µM",11.9% and -20.4%
same,inhibition,[17]; [22],38.1% and -11.6%
same,inhibition,"[17]; single agent, at 5 µM",101%
same,inhibition,[18]; at 0.5 µM,95% (active) and 91% (active)
same,inhibition,[18]; [20],91.2% and 85.8%
same,inhibition,[18]; [21],96.8% and 93.6%
same,inhibition,"[18]; single agent, at 0.05 µM",35.3% and -10.3%
same,inhibition,"[18]; single agent, at 5 µM",99.8% and 99.5%
